Screens as filed in PubChem BioAssay.
IL1B secr inh – qHTS for Inhibitors of Inflammasome Signaling: IL-1-beta AlphaLISA Primary Screen; THP-1 LPS/ATP IL-1B secretion, AlphaLISA, 16 h; hits give low values; activity change, % at 57.5 µM; 360,000 compounds, 4.7% hits; AID 743279, 2014; in the data active = activity change below about -50%; inconclusive = mostly about -30% to -49%
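THP-1 cells pretreated 1 hr with compounds (up to 57.5 uM final), then stimulated with LPS (250 ng/mL final) plus ATP (1.25 mM final); secreted IL-1B measured by AlphaLISA after 16 hr, decreased signal indicating inhibition.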
DT40 TDP1 CPT – qHTS for Inhibitors of human tyrosyl-DNA phosphodiesterase 1 (TDP1): qHTS in cells in presence of CPT. chicken DT40 Tdp1-/-;hTDP1 cells + 20 nM CPT, ATP luminescence, 48 h. Potency, µM (titrated, usually from 46.2 µM), for inactives: top-dose activity change, negative = growth inhibition, actives largely listed as inhibitors. 420,000 compounds, 12% hits. AID 686979, 2013; note: potency is the fitted concentration of half-maximal effect; nearly all actives have a fitted effect of over 55% in size
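Cell growth measured by CellTiter-Glo luminescence after a minimum 48 h, 37 C compound exposure with 20 nM CPT in Tdp1-knockout DT40 cells stably expressing hTDP1, seeded 400/well; qHTS titration format.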
DT40 TDP1 no CPT – qHTS for Inhibitors of human tyrosyl-DNA phosphodiesterase 1 (TDP1): qHTS in cells in absence of CPT | Potency, µM (titrated, usually from 46.2 µM), inactives show at the top dose activity change, negative = growth inhibition, actives largely listed as inhibitors | 420,000 compounds, 15% hits | DT40 Tdp1-/- hTDP1 cells, no CPT, ATP luminescence, 48 h; note: potency is the fitted concentration of half-maximal effect; nearly all actives have a fitted effect of over 55% in size
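Growth kinetics read by CellTiter-Glo luminescence after ≥48 hr at 37 °C. Cells: DT40 Tdp1-/- stably carrying human TDP1, 400 per well, compound exposure in the absence of CPT (DMSO vehicle).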
HT1080 IDH1KD tx – qHTS for induction of synthetic lethality in tumor cells producing 2HG: qHTS for the HT-1080-IDH1KD cell line. HT-1080 IDH1 knockdown viability, ATP luminescence, 48 h. Potency, µM (titrated, usually from 46.1 µM), for the others: top-dose activity, negative = toxicity, hits mostly cytotoxic. 360,000 compounds, 2% hits. AID 686971, 2013;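 note: potency is the fitted concentration of half-maximal effect; 0% = DMSO wells and -100% = cell-free medium wells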
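Using the IDH1-knockdown HT-1080 line run in the same batch and compound series as the NT line, viability after 48 h at 37 °C was determined by CellTiter-Glo luminescence and expressed as % activity.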
HT1080-NT tox – qHTS for induction of synthetic lethality in tumor cells producing 2HG: qHTS for the HT-1080-NT fibrosarcoma cell line. HT-1080-NT fibrosarcoma viability, CellTiter-Glo ATP luminescence, 48 h. Potency, µM (series often up to 46.1 µM), without a hit: top-dose activity, negative = less viability, actives largely listed as cytotoxic. 360,000 compounds, 1.6% hits;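 note: NT is the 2HG producing partner of a matched IDH1 knockdown line; potency is the fitted concentration of half-maximal effect; 0% = DMSO-treated cells and -100% = media-only wells without cells; nearly all actives have a fitted effect of over 55% in size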
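Compounds were tested in concentration-response format on HT-1080-NT cells for 48 hours at 37 degrees C. Cell viability came from CellTiter-Glo luminescence; curves were classified by r2, response magnitude and activity.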
Numbers without * were called inactive; [ ] = remark or other dose. A selection: hits, their analogues and other compounds. The true share with any hit is near 19%. Unless noted, calls come from the whole dose curve; as a rule, active = well fitted curve in the direction sought with a large enough effect; inconclusive = small, poorly fitted or top-dose-only effect, or another doubt; inactive = no such curve, though single readings can be large; an effect the other way counts as inactive or inconclusive. Unless noted, % is set by controls: 0 for no effect and ±100 for the full control effect.

Results for COC(=O)C(N)CS (configuration not stated) ?
DT40 TDP1 CPT: 7%; DT40 TDP1 no CPT: 25%

How did NS(=O)(=O)c1ccc(CNC(=O)CSc2nc3ccc(Cl)cc3[nH]2)cc1 do in these assays?
IL1B secr inh: 23; DT40 TDP1 CPT: 15%; DT40 TDP1 no CPT: 0%; HT1080 IDH1KD tx: 16%; HT1080-NT tox: 9%

What do the screens show for `COc1cc(Cc2cc(OC)c(O)c(OC)c2)cc(OC)c1O`?
IL1B secr inh: -1; DT40 TDP1 CPT: 16µM*; DT40 TDP1 no CPT: 21µM*; HT1080 IDH1KD tx: inconclusive; HT1080-NT tox: -5%

Results for CCOc1ccc(C2CC(=O)Nc3nc(SCc4ccccc4C)[nH]c(=O)c32)cc1OC (configuration not stated) ?
DT40 TDP1 CPT: inconclusive; DT40 TDP1 no CPT: 15µM*

How did COc1ccc(/C=C/C(=O)Nc2ccc(Cl)c(Cl)c2)cc1OC do in these assays?
DT40 TDP1 CPT: inconclusive; DT40 TDP1 no CPT: 21µM*

Results for Cc1oc(C)c2c(=O)ccc3c(c12)OC(N)=C(C#N)C3c1ccccc1 (configuration not stated) ?
IL1B secr inh: -8; DT40 TDP1 CPT: inconclusive; DT40 TDP1 no CPT: inconclusive; HT1080 IDH1KD tx: -9%; HT1080-NT tox: -5%

How did C#CCOCCOCCOCCNc1nc(N2CCN(C(=O)C([C@@H](C)CC)n3cc(C(N)Cc4ccc(O)cc4)nn3)CC2)nc(N2CCN(C(=O)[C@H](CCC(=O)O)n3cc(C(N)Cc4ccc(O)cc4)nn3)CC2)n1 (some centres not stated) do in these assays?
IL1B secr inh: 4; DT40 TDP1 CPT: -2%; DT40 TDP1 no CPT: 1%; HT1080 IDH1KD tx: 0%; HT1080-NT tox: -1%

How did COc1ccc(-c2nc3cc(C(C)C)ccc3o2)cc1NC(=O)c1ccccc1[N+](=O)[O-] do in these assays?
DT40 TDP1 CPT: 8.2µM*; DT40 TDP1 no CPT: 10µM*

How did CCOc1ccc(CCN2CN(C3CCCCC3)CNC2=S)cc1OCC do in these assays?
IL1B secr inh: 22; DT40 TDP1 CPT: inconclusive; DT40 TDP1 no CPT: 18µM*; HT1080 IDH1KD tx: -1%; HT1080-NT tox: 3%

How did COc1ccc2c(C)c(CCC(=O)NCc3ccccc3Cl)c(=O)oc2c1C do in these assays?
DT40 TDP1 CPT: 2%; DT40 TDP1 no CPT: inconclusive

How did Cc1ccc(C(=O)N/N=C/c2ccc(-c3cccc(C(F)(F)F)c3)o2)cn1 do in these assays?
IL1B secr inh: 3; DT40 TDP1 CPT: 2.9µM*; DT40 TDP1 no CPT: 2.6µM*; HT1080 IDH1KD tx: 2.1µM*; HT1080-NT tox: inconclusive

How did C[C@@H]1CN([C@H](C)CO)C(=O)c2cc(NC(=O)Nc3cccc4ccccc34)ccc2O[C@H]1CN(C)Cc1ccc(C(F)(F)F)cc1 do in these assays?
IL1B secr inh: 15; DT40 TDP1 CPT: 10µM*; DT40 TDP1 no CPT: 8.2µM*; HT1080 IDH1KD tx: -21%; HT1080-NT tox: -24%

What do the screens show for `CCc1ccc(-c2nn(CC(=O)Nc3ccccc3C)c3c2cnc2ccc(C)cc23)cc1`?
DT40 TDP1 CPT: -1%; DT40 TDP1 no CPT: 14%

Results for CN1CCN(c2ncc3nc(-c4cccc(C#N)c4)c(=O)n(C[C@H]4CCCO4)c3n2)CC1 ?
DT40 TDP1 CPT: inconclusive; DT40 TDP1 no CPT: -11%

Results for Cc1ccc(-c2cc(C(=O)NCCc3ccccn3)c3ccccc3n2)c(C)c1 ?
IL1B secr inh: inconclusive; DT40 TDP1 CPT: inconclusive; DT40 TDP1 no CPT: inconclusive; HT1080 IDH1KD tx: 5%; HT1080-NT tox: 1%

Results for CN(Cc1ccccc1)C(=O)c1[nH]cnc1C(=O)NCC(=O)OCc1ccccc1 ?
IL1B secr inh: 2; DT40 TDP1 CPT: -8%; DT40 TDP1 no CPT: -20%; HT1080 IDH1KD tx: 7%; HT1080-NT tox: 2%

What do the screens show for `COc1ccc(-c2nc(C(N)=O)c3[nH]c(=O)n(-c4cccc(Cl)c4)c3n2)cc1OC`?
IL1B secr inh: 11; DT40 TDP1 CPT: inconclusive; DT40 TDP1 no CPT: 21µM*; HT1080 IDH1KD tx: 16µM*; HT1080-NT tox: inconclusive

How did COc1cccc(CCNc2ncnc3sc(C(=O)N4CCOCC4)c(C)c23)c1 do in these assays?
DT40 TDP1 CPT: -8%; DT40 TDP1 no CPT: -29%

How did Nc1c(C(=O)Nc2ccc3c(c2)OCCO3)nnn1CCc1ccccc1 do in these assays?
IL1B secr inh: -2; DT40 TDP1 CPT: 4.6µM*; DT40 TDP1 no CPT: 3.3µM*; HT1080 IDH1KD tx: inconclusive; HT1080-NT tox: inconclusive

Results for O=[N+]([O-])c1ccc(NN=C2CCCCC2)c([N+](=O)[O-])c1 ?
IL1B secr inh: -2; DT40 TDP1 CPT: inconclusive; DT40 TDP1 no CPT: inconclusive; HT1080 IDH1KD tx: -7%; HT1080-NT tox: -2%

How did C/C(N)=C(/C#N)C(=O)CSc1nnnn1-c1ccc(C)cc1C do in these assays?
IL1B secr inh: 0; DT40 TDP1 CPT: 23µM*; DT40 TDP1 no CPT: 13µM*; HT1080 IDH1KD tx: inconclusive; HT1080-NT tox: 3%[9.24 µM]

Results for Cc1cccc(NC2=NC(C)(C)N=C(N)N2)c1 ?
IL1B secr inh: 42; DT40 TDP1 CPT: 0.46µM*; DT40 TDP1 no CPT: 0.16µM*; HT1080 IDH1KD tx: 0.16µM*; HT1080-NT tox: 0.33µM*

What do the screens show for `O=C(N/C(=C\c1ccccc1)C(=O)N1CCCCC1)c1ccc(Br)o1`?
IL1B secr inh: 7; DT40 TDP1 CPT: inconclusive; DT40 TDP1 no CPT: inconclusive; HT1080 IDH1KD tx: -4%; HT1080-NT tox: -4%

What do the screens show for `Cn1nnnc1Sc1ncnc2scc(-c3ccc(F)cc3)c12`?
IL1B secr inh: -68*; DT40 TDP1 CPT: 16µM*; DT40 TDP1 no CPT: 6.5µM*; HT1080 IDH1KD tx: 21µM*; HT1080-NT tox: inconclusive

How did CC(C)c1ccc(NC(=O)Nc2nc(C(N)C(C)C)cs2)cc1 (configuration not stated) do in these assays?
IL1B secr inh: -63*; DT40 TDP1 CPT: 15µM*; DT40 TDP1 no CPT: 16µM*; HT1080 IDH1KD tx: inconclusive; HT1080-NT tox: 21µM*

Results for CCOC(=O)N1CCN(C(=O)C(C)N(c2ccc(Oc3ccccc3)cc2)S(C)(=O)=O)CC1 (configuration not stated) ?
IL1B secr inh: -30; DT40 TDP1 CPT: inconclusive; DT40 TDP1 no CPT: 13µM*; HT1080 IDH1KD tx: 4%; HT1080-NT tox: 12%
